Shown are actives, neighbours in structure and some others; about 1.3% of the full set was active somewhere.
SRC1 inh: inhibits human SRC1 coactivator; Q15788; HEK293 GAL4-SRC1 luciferase reporter, luminescence; inhibition, % at 3.6 µM; 360,000 tested, 0.12% active;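 active means inhibition above the campaign mean plus 3 SD, with each screening campaign given its own cutoff, cut at about 60% in these data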
COUP-TFII inh: NR2F2 (human) inhibition, primary screen; P24468; HEK293T NGFI-A luciferase reporter, luminescence; inhibition, % at 8.6 µM; 370,000 tested, 0.7% active;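 active means inhibition above a per-plate cutoff, mean inhibition of test wells between control levels plus 3 SD, cut at about 38% in these data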;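 further: cells cotransfected with COUP-TFII expression vector driving the NGFI-A reporter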
Gli-Sufu antag: Gli-Sufu pathway antagonism; Sufu-KO-LIGHT fibroblasts, Gli luciferase reporter luminescence; inhibition, % at 5 µM; 340,000 tested, 0.74% active; AID 588413;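 active means inhibition above about 55%, limit read from the data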
NCOA2 inhibitor: inhibits human steroid receptor coactivator 2; Q15596; inhibition, % at 9 µM; HEK293 GAL4-SRC2 luciferase reporter, luminescence; 370,000 tested, 0.17% active; AID 651957;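 active means inhibition above the mean inhibition of all tested compounds plus 3 SD, set per campaign, cut at about 52% in these data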
LRH-1 inv ag: suppresses constitutive activity of human LRH-1 | HEK293T StAR-luciferase reporter, LRH-1 transfected, 24 h | AID 602396 | 360,000 tested, 0.13% active | O00482 | inhibition, % at 3.6 µM;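 active means inhibition above the mean inhibition of all tested compounds plus 3 SD, cut at about 73% in these data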
Target sequence (O00482 whole entry, looked up): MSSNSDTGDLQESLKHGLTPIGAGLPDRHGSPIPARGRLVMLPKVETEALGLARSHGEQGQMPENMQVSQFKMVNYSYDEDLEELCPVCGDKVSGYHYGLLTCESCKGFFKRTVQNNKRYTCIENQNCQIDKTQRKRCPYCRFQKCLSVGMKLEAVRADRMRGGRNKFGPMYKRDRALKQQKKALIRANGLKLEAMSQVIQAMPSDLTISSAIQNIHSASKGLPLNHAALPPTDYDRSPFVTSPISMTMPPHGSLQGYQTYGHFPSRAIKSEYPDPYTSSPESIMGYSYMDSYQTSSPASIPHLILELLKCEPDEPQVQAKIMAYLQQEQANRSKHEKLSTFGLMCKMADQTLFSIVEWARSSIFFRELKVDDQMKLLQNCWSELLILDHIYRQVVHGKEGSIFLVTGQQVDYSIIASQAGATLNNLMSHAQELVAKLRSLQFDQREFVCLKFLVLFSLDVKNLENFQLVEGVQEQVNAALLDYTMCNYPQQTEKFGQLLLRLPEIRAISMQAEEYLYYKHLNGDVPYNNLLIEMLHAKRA
SRC3 inh: inhibits human SRC3 coactivator; Q9Y6Q9; HEK293 GAL4-SRC3 luciferase reporter, luminescence; inhibition, % at 3.6 µM; 360,000 tested, 0.17% active;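 active means inhibition above a per-campaign cutoff, the mean of all compounds plus 3 SD, cut at about 60% in these data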;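 further: higher means less SRC3-driven luciferase light from the GAL4 reporter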
Gli antag conf: confirmation of Gli-SUFU pathway antagonists. shares compounds with Gli-Sufu antag. Sufu-KO-LIGHT cells, Gli luciferase reporter, luminescence. inhibition, % at 5 µM. 2,500 tested, 40% active. AID 602428;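 active means mean inhibition at 5 µM reaching about 45%, limit read from the data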
Gli cytotox: cytotoxic in Gli-SUFU antagonist counter-screen | 2,500 tested, 32% active | shares compounds with Gli-Sufu antag | cytotoxicity, % at 5 µM | Sufu-KO-LIGHT cells cytotoxicity, ATP luminescence | AID 651994;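 active means mean cytotoxicity at 5 µM above about 25%, limit read from the data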;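 further: cells exposed to compound overnight for roughly 16 to 18 hours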
Wnt3a counter: counter-screen for Gli-SUFU antagonists: Wnt3a reporter inhibition | shares compounds with Gli-Sufu antag | Wnt-LIGHT cells, Wnt3a-driven luciferase reporter, luminescence | inhibition, % at 6.25 µM | 2,500 tested, 20% active;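 active means mean inhibition above about 25%, limit read from the data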
Of the large screens only hits and unclear results are named; the others gave an inactive call (follow-up assays come after a bar, where shown).

CC(C)(C)N1Cc2nnn(Cc3ccccc3)c2-c2cc(N3CCCCC3)ccc2S1(=O)=O	none (no result: SRC1 inh, Gli-Sufu antag, LRH-1 inv ag, SRC3 inh)
Cc1cc(-c2ccc(C)c(S(=O)(=O)NCCCN3CCCCCC3)c2)on1	none
CN1/C(=C\C(=O)COC(=O)CNC(=O)c2ccccc2F)C(C)(C)c2ccccc21	none
NC(=O)CC(NC(=O)c1ccccc1)c1ccc(N2CCC(Cc3ccccc3)CC2)c([N+](=O)[O-])c1 (stereo unspecified)	Gli-Sufu antag 63 | Gli antag conf 54 | Gli cytotox 27 | Wnt3a counter inactive
CC12CCC(=O)C=C1CCC1C2C(O)CC2(C)C(c3csc(N)n3)CCC12 (stereo unspecified)	Gli-Sufu antag 59 | Gli antag conf 61 | Gli cytotox inactive | Wnt3a counter 32
COc1ccc(CCNc2ccc(S(N)(=O)=O)cn2)cc1	none | Gli antag conf inactive | Gli cytotox inactive | Wnt3a counter inactive
CCc1nnc(NC(=O)c2cc(-c3ccco3)nc3ccccc23)s1	Gli-Sufu antag 61.2 | Gli antag conf inactive | Gli cytotox inactive | Wnt3a counter inactive
O=C(c1cc(-c2ccc(Cl)cc2)nc2ccccc12)N1CCN(c2ncccn2)CC1	none (no result: SRC1 inh, Gli-Sufu antag, LRH-1 inv ag, SRC3 inh)
COC(=O)C1CN(C2CCCC2)CCS(=O)(=O)N1Cc1ccc(C(F)(F)F)cc1 (stereo unspecified)	none (no result: SRC1 inh, Gli-Sufu antag, LRH-1 inv ag, SRC3 inh)
CCC1(O)C(=O)OCc2c1cc1n(c2=O)Cc2cc3cc(O)ccc3nc2-1 (stereo unspecified)	LRH-1 inv ag 91.5, SRC3 inh 77.6 | Gli antag conf 64.1 | Gli cytotox 50.9 | Wnt3a counter inactive
CN(C)CCCN1C(=O)c2cccc3cccc(c23)C1=O	none
CCCc1sc(N/N=C/c2ccccn2)nc1-c1ccc(Br)cc1	Gli-Sufu antag 63.9 | Gli antag conf 80.5 | Gli cytotox inactive | Wnt3a counter 87.8
Cc1ccc(NC(=O)CCCOc2ccccc2)cc1S(=O)(=O)N1CCOCC1	none
O=C(O)c1ccc(N2C(=O)C3C4c5ccccc5C(Br)(c5ccccc54)C3C2=O)cc1 (stereo unspecified)	Gli-Sufu antag 66 | Gli antag conf inactive | Gli cytotox inactive | Wnt3a counter inactive
O=[N+]([O-])c1ccc(Cl)cc1C=NNc1ccccn1	none
COc1ccc2c(c1)CNC2CS(=O)(=O)NCc1ccccc1 (stereo unspecified)	none (no result: SRC1 inh, Gli-Sufu antag, LRH-1 inv ag, SRC3 inh)
O=C(NCCCN1CCOCC1)c1ccc(CSc2ccc(Cl)cc2)cc1	Gli-Sufu antag 57 | Gli antag conf inactive | Gli cytotox inactive | Wnt3a counter inactive
CC1CCCCN1C(=O)Cn1cnc2cc([N+](=O)[O-])ccc2c1=O (stereo unspecified)	Gli-Sufu antag 55 | Gli antag conf inactive | Gli cytotox inactive | Wnt3a counter inactive
O=S1(=O)C=CCN1Cc1cn(Cc2ccc(C(F)(F)F)cc2)nn1	none (no result: SRC1 inh, Gli-Sufu antag, LRH-1 inv ag, SRC3 inh)
O=C1CC[C@@]23CCCN2C(=O)CCCC3C1 (stereo partly specified)	Gli-Sufu antag 55.3 | Gli antag conf inactive | Gli cytotox inactive | Wnt3a counter inactive
CC(C)CN1C(=O)[C@]2(CC(=O)N(C)C2c2ccccc2)c2cc(-n3cc(CCCC#N)nn3)ccc21 (stereo partly specified)	none (no result: SRC1 inh, Gli-Sufu antag, LRH-1 inv ag, SRC3 inh)
CCOC(=O)[C@@]12CCC3=C1N(CCC3)C(=O)[C@H](CC(=O)NCCc1ccccc1OC)C2	none (no result: SRC1 inh, Gli-Sufu antag, LRH-1 inv ag, SRC3 inh)
COC(=O)C1=C(C)N(Cc2cccc(C(F)(F)F)c2)C(=NCc2cc(OC)c(OC)c(OC)c2)NC1c1ccc(Cl)cc1 (stereo unspecified)	none (no result: SRC1 inh, Gli-Sufu antag, LRH-1 inv ag, SRC3 inh)
Cc1cc(C)c(C)c(S(=O)(=O)N2CCN(c3ncnc4ccccc34)CC2)c1C	none | Gli antag conf 71 | Gli cytotox inactive | Wnt3a counter inactive
CN(C)CC(c1ccc(O)cc1)C1(O)CCCCC1 (stereo unspecified)	none (no result: SRC1 inh, Gli-Sufu antag, LRH-1 inv ag, SRC3 inh)
CCNC(=S)Nc1ccc(Oc2ccccc2)cc1	none
Cc1nn(C(C)(C)C)c(OC(=O)c2ccco2)c1Sc1ccccc1	Gli-Sufu antag 92 | Gli antag conf inactive | Gli cytotox inactive | Wnt3a counter inactive
COc1ccc(-n2nc(C(=O)NCC(=O)NCCC3=CCCCC3)c3ccccc3c2=O)c(OC)c1	Gli-Sufu antag 56 | Gli antag conf inactive | Gli cytotox inactive | Wnt3a counter inactive
COc1ccc(CCNc2ccncn2)cc1	none
CCCCSc1nc2sc3c(c2c(=O)n1-c1ccc(C)cc1)CCN(C)C3	none | Gli antag conf 49 | Gli cytotox inactive | Wnt3a counter inactive
C/C(=N\NC(=O)c1ccn(C)n1)c1ccc(NC(=O)C2CCCC2)cc1	none
Cn1c(CNc2ccccc2F)nc2ccccc21	none (no result: SRC1 inh, Gli-Sufu antag, NCOA2 inhibitor, LRH-1 inv ag, SRC3 inh)
COC(=O)[C@]12C[C@H](CC(=O)NCCCCc3ccccc3)C(=O)N(Cc3ccco3)C1=C[C@H](C(C)C)O[C@@H]2C1CC1	none (no result: SRC1 inh, Gli-Sufu antag, LRH-1 inv ag, SRC3 inh)
Cc1[nH]n(-c2nc(-c3ccc(Cl)cc3)cs2)c(=O)c1N=Nc1ccc(O)cc1	Gli-Sufu antag 70 | Gli antag conf 71 | Gli cytotox 35 | Wnt3a counter 29
C#CCOCCOCCOCCNc1nc(N2CCOCC2)nc(N2CCN(C(=O)[C@H](CCC(=O)O)n3cc(C(N)CO)nn3)CC2)n1 (stereo partly specified)	none (no result: SRC1 inh, Gli-Sufu antag, NCOA2 inhibitor, LRH-1 inv ag, SRC3 inh)
Nc1ncc(-c2ccccc2)c(-c2ccc(O)cc2O)n1	none
O=C(COc1ccc2c3c(c(=O)oc2c1)CCCC3)NCCN1CCOCC1	none (no result: COUP-TFII inh, NCOA2 inhibitor)
CS(=O)(=O)Cc1ccc(C(=O)NCC2(N3CCCCC3)CCCCC2)cc1	none | Gli antag conf inactive | Gli cytotox inactive | Wnt3a counter inactive
CN(CCOc1ccc(Cl)cc1)C(=O)c1cccc(S(=O)(=O)N2CCN(c3ccc(F)cc3)CC2)c1	Gli-Sufu antag 70 (no result: COUP-TFII inh, NCOA2 inhibitor) | Gli antag conf 64 | Gli cytotox 26 | Wnt3a counter inactive
O=C(/C=C/NNC(=O)c1ccccc1)c1ccc([N+](=O)[O-])cc1	Gli-Sufu antag 73.3 | Gli antag conf inactive | Gli cytotox 27.7 | Wnt3a counter inactive
N=c1c2c(ccn1CCCc1ccccc1)Oc1ccc3ccccc3c1C2c1ccccc1 (stereo unspecified)	none (no result: SRC1 inh, Gli-Sufu antag, NCOA2 inhibitor, LRH-1 inv ag, SRC3 inh)
CCc1c(C)[nH]n(-c2nc(-c3ccccc3)cs2)c1=O	none
CC(C)(C)OC(=O)NCCCCCc1cn(CC(=O)NCCCCCCCCCCC(=O)N2CCN(C(=O)OC(C)(C)C)CC2)nn1	Gli-Sufu antag 56 | Gli antag conf 62 | Gli cytotox 26 | Wnt3a counter inactive
